DNMT1 block: inhibitors of human DNMT1 | P26358 | DNMT1 molecular beacon, Hinp1I cleavage, fluorescence | inhibition (reported as % activation of signal), % at 10 µM | actives 0.83% (n = 360,000); in the data active = inhibition above about 50%
PG9 binder: binds the HIV-1 gp120 antibody PG9; TR-FRET gp120-PG9 antibody binding; inhibition, % at 6.7 µM; actives 0.43% (n = 360,000); AID 624416; in the data active = inhibition above about 8.5%
LEDGF integ inh: blocks HIV-1 LEDGF/p75-dependent DNA integration; TR-FRET IN-LEDGF/p75 DNA integration, Eu/Cy5; inhibition, % at 3.7 µM; actives 0.64% (n = 370,000); AID 743269;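 active = inhibition above the screen-wide mean plus 3 SD, cut at about 13% in these data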;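 also: signal is the Cy5 over europium emission ratio at 671 and 618 nm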
MBD2 DNA inh: blocks human MBD2 binding to methylated DNA. TR-FRET, MBD2 binding to methylated oligonucleotide. AID 686964. inhibition, % at 4.4 µM. Q9UBB5. actives 0.31% (n = 370,000); in the data active = inhibition above about 13%
UHRF1 MBD2 ctr: blocks human UHRF1 binding to methylated DNA | Q96T88 | UHRF1 binding to methylated oligo, TR-FRET | inhibition, % at 4.4 µM | actives 0.75% (n = 370,000); in the data active = inhibition above about 21%;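 also: UHRF1 SRA domain binding a hemimethylated CpG hairpin DNA probe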
Target sequence (Q96T88 whole entry, looked up, the tested form may be a part): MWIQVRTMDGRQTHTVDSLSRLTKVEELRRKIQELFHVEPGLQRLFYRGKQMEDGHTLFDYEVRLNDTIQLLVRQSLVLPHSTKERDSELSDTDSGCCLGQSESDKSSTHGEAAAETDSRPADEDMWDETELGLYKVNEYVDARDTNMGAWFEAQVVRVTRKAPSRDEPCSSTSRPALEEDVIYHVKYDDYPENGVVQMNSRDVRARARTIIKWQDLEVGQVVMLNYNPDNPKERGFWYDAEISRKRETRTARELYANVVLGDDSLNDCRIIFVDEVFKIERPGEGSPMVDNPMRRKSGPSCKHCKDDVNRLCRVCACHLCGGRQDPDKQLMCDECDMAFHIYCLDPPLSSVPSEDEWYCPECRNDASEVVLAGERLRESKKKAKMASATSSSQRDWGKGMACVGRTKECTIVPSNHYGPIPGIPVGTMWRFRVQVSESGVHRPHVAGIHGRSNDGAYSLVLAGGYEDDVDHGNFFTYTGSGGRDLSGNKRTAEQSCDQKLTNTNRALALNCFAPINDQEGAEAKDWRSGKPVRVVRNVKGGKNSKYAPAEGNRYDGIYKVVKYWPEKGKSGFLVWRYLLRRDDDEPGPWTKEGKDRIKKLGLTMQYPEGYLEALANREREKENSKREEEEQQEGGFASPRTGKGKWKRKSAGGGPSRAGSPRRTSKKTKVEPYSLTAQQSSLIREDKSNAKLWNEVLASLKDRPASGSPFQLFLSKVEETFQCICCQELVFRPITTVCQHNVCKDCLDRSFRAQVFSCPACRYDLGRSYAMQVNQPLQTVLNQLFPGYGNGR
rCAG binder: binds r(CAG) RNA repeats. r(CAG) RNA repeat, TO-PRO-1 dye displacement fluorescence. inhibition, % at 3 µM. actives 1.3% (n = 370,000);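 active = inhibition above the plate cutoff, the mean of all test compounds on that plate plus 3 SD, cut at about 35% in these data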;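 also: higher means more dye released from RNA so lower well fluorescence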
DNMT1 interf DR: shows spectral interference in the DNMT1 beacon assay; 200 tested, under 10 active; molecular beacon fluorescence, spectral interference counter-screen; IC50, µM; shares compounds with DNMT1 block; call rule not given here
DNMT1 inh conf: DNMT1 inhibition confirmation, single concentration; shares compounds with DNMT1 block; DNMT1 molecular beacon HinP1I cleavage, fluorescence; inhibition, % at 10 µM; actives 8% (n = 2,300); AID 602385;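 active = average inhibition of at least 30% in the single-concentration confirmation test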
DNMT1 interf: beacon fluorescence artifact counter-screen | shares compounds with DNMT1 block | DNMT1 molecular beacon spectral interference counterscreen, fluorescence 485/520 | activation (fluorescence interference), % at 10 µM | actives 1% (n = 2,300) | AID 602387;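 active = activation of at least 30% at 10 µM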;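 also: DNMT1 catalytic domain with a HinP1I cleavage step and a FAM/dabcyl DNA beacon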
Numbers stand for hits; - = inactive; . = no result shown. Only some compounds are listed: those with a hit (about 3.5% of all), similar ones and a draw of the others.

SMILES	DNMT1 block	PG9 binder	LEDGF integ inh	MBD2 DNA inh	UHRF1 MBD2 ctr	rCAG binder	DNMT1 inh conf	DNMT1 interf	others
Cc1cc2cc(CNC(=O)Nc3ccc(Cl)c(Cl)c3)ccc2n1C	57.5	-	-	-	-	-	-	-
Cc1ccc(-c2c[n+](CC(=O)Nc3nc(-c4ccc(F)cc4)cs3)c3n2CCC3)cc1	-	-	-	-	-	-	.	.
CC(=O)c1ccc(N=Cc2c(O)n(-c3cc(Cl)ccc3N3CCOCC3)c(=O)c3ccccc23)cc1	86	-	-	-	-	-	-	-
CCCCCCCC(=O)N/N=C/c1ccco1	-	-	-	-	-	-	.	.
Cc1cc(SCc2ccc([N+](=O)[O-])cc2)nc(=O)[nH]1	51.6	-	-	-	-	-	-	-
CCC(=O)Nc1ccc(S(=O)(=O)Nc2cc(C)on2)cc1	-	-	-	-	-	-	.	.
O=c1cc(-c2ccco2)oc2c1ccc1ccccc12	65.0	-	-	-	-	-	-	-
COc1cccc(N2CCN(CC(=O)NC(=O)NCc3ccco3)CC2)c1	50	-	-	-	-	-	-	-
CC(C)(C)c1ccc(/C=N/NC(=O)C2CCCC2)cc1	77	-	-	-	-	-	-	-
COc1ccc(OC)c(S(=O)(=O)N/N=C\c2cn(CC(N)=O)c3ccccc23)c1	-	-	-	-	-	-	.	.
NC(=O)C1CCN(C(=O)C2CCN(S(=O)(=O)c3ccccc3)CC2)CC1	81	-	-	-	-	-	-	-
C[C@@H]1COc2cc(Br)ccc2S(=O)(=O)N1Cc1cn(CCC2OCCO2)nn1	.	.	-	-	-	-	.	.
CC(=O)Nc1ccc(SCC(=O)c2cc(C)n(-c3ccccc3)c2C)cc1	-	-	-	-	-	-	.	.
CC(=O)N1N=C(c2ccccc2)CC1c1ccccc1 (stereo unspecified)	88	-	-	-	-	-	-	-
Cc1c(CCC(=O)O)c(=O)oc2cc3oc4c(c3cc12)CCCC4	91	-	-	-	-	-	-	-
O=C(CSc1nnnn1-c1ccccc1)NC(=O)NCc1ccco1	68.2	-	-	-	-	-	-	-
CC1=NN(c2nc(N)nc(/C(C#N)=C/c3ccc([N+](=O)[O-])o3)n2)C(C)(C)C1	54	-	-	-	-	-	-	-
COc1ccc(Oc2c(-c3cccs3)cnn(-c3ccc(C)cc3)c2=O)cc1	.	.	-	-	-	.	.	.
Cc1cc(C)c(S(=O)(=O)N2CCCC2=O)c(C)c1N(C)S(C)(=O)=O	-	-	-	-	-	-	.	.
Cc1ccc(C(=O)NCc2occc2C(=O)O)o1	53	-	-	-	-	-	-	-
CC1(C(=O)Nc2cnc3ccccc3c2)CCN1Cc1cc2ccccc2o1 (stereo unspecified)	-	-	-	-	-	-	.	.
CN1CCS/C1=C\C=C1/SC(=S)N(CC(=O)O)C1=O	63	-	-	-	-	-	57	60
Cc1ccc(C(=O)Nc2ccc(N3CCCC3)cc2)c(C)c1	54	-	-	-	-	-	-	-
N#Cc1ccc(CSc2nnc(NC(=O)CCc3nc4ccccc4c(=O)[nH]3)s2)cc1	67.8	-	-	-	-	-	-	-
CCc1ccc([C@@H]2CC(=O)[C@@H]3CN(S(=O)(=O)c4ccccc4C)[C@H](c4ccc(Cl)cc4)C[C@@H]3N2S(=O)(=O)c2ccc(C)cc2)cc1	-	-	-	-	-	-	.	.
SMILES	DNMT1 block	PG9 binder	LEDGF integ inh	MBD2 DNA inh	UHRF1 MBD2 ctr	rCAG binder	DNMT1 inh conf	DNMT1 interf	others
CC1CCC2(CCC(=O)N2CCCOC(=O)NC(C)(C)C)CC1 (stereo unspecified)	.	.	-	-	-	-	.	.
O=C(Cn1nnc(-c2ccc(NC(=O)c3ccccc3F)cc2)n1)NCc1ccc(F)cc1	77.4	-	-	-	-	-	-	-
Cc1ccc(NC(=O)CN2C(=O)S/C(=C\c3ccc(C(=O)O)cc3)C2=O)cc1	-	-	-	-	-	-	.	.
COc1ccc(Nc2ccc(OC)cc2)cc1	56	-	-	-	-	-	-	-
O=C(NC1CCCC1)C(c1cccnc1)N(C(=O)c1csnn1)c1ccc(F)cc1 (stereo unspecified)	-	-	-	-	-	-	.	.
Cc1ccccc1CNc1ccc(C(CC(N)=O)NC(=O)c2ccc(Br)cc2)cc1[N+](=O)[O-] (stereo unspecified)	61	-	-	-	-	-	-	-
CC(C)CC(C(=O)O)N1C(=O)C2C3c4ccccc4C(c4ccccc43)[C@@H]2C1=O (stereo partly specified)	-	-	-	-	-	-	.	.
OCCN=c1cc(-c2ccccc2)oc2ccc(Cl)cc12	-	.	.	.	.	.	.	.
O=C(Cc1ccsc1)NNC(=O)c1ccc(F)cc1	-	-	-	-	-	-	.	.
O=C(NN=C/C=C/c1ccco1)c1cc(-c2ccc(Cl)cc2)n[nH]1	.	.	-	-	-	-	.	.
C=CCC[C@H](CCCCC)OC(=O)/C=C/[C@@H](O)[C@H](O)C[C@@H](O)CC=C	.	-	-	-	-	-	.	.
CCOC(=O)c1c(NC(=O)C2CCCO2)sc(C(=O)OC(C)(C)C)c1C (stereo unspecified)	51	-	-	-	-	-	-	-
Nc1c(C(=O)C2CC2)sc2nc(-c3cccs3)cc(C(F)(F)F)c12	67.6	-	-	-	-	-	-	34.5
N#CN1CCC(NS(=O)(=O)c2cccc(C(F)(F)F)c2)CC1	.	.	-	-	-	.	.	.
CC1CCCN(CCCNC(=O)CN2C(=O)COc3ccccc32)C1 (stereo unspecified)	-	-	-	-	-	-	.	.
O=[N+]([O-])c1ccc(CNCc2cc(Cl)ccc2O)cc1	-	-	-	-	-	-	.	.
Cc1nc(NC(N)=S)sc1C(=O)Nc1ccccc1	-	-	-	-	-	-	.	.
CCCCCCCCN1C(=O)[C@H](CC(=O)NCc2cccc(C(F)(F)F)c2)C[C@@]2(C(=O)OCC)CCCC=C12	.	-	-	-	-	-	.	.
CCCc1c(C(=O)N/N=C/C=C/c2ccccc2)nnn1-c1nonc1N	51	-	-	-	-	-	-	-

Compound activity: PubChem BioAssay, several laboratories
